TDP1 cell noCPT – qHTS for Inhibitors of human tyrosyl-DNA phosphodiesterase 1 (TDP1): qHTS in cells in absence of CPT. 15% of 420,000 active. DT40 Tdp1-/- hTDP1 cells, no CPT, ATP luminescence, 48 h. Potency, µM (doses to about 46.2 µM), actives largely listed as inhibitors; also: nearly all actives have a fitted effect of over 55% in size
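Cells were dispensed at 400 per well, compounds added by pin tool, plates incubated ≥48 hr at 37 °C, then CellTiter-Glo added for 30 min at room temperature before luminescence reading. Line: DT40 Tdp1-/- complemented with hTDP1; camptothecin omitted.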
TDP1 inh – inhibitors of human tyrosyl-DNA phosphodiesterase TDP1; Q9NUW8; recombinant TDP1, AlphaScreen DNA substrate cleavage; Potency, µM (titrated, usually from 130 µM), most hits filed as inhibitors; 0.28% of 350,000 active; also: nearly all actives have a fitted effect of over 40% in size
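Steps: enzyme plus compound, 15 min RT; add biotin/phosphotyrosine-FITC oligonucleotide (15 nM final), react 5 min; add donor/acceptor beads (10 ug/ml final), 10 min; read AlphaScreen. Tdp1 at 1 nM final.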
ClpP mod – qHTS Assay for Activators of ClpP; 1.9% of 340,000 active; purified B. subtilis ClpP, FRET peptide cleavage, 20 min; Potency, µM (top dose mostly 57.5 µM); AID 651965, 2013; ATP-dependent Clp protease proteolytic subunit (Bacillus subtilis (strain 168)), P80244; active = well fitted falling curve with a large enough effect; inconclusive = small, poorly fitted or top-dose-only effect; inactive = no such curve, though single readings can be large or run the other way; also: the source files actives as falling curves though it sought activators and does not explain the sign; nearly all actives have a fitted effect of over 65% in size
Target sequence (P80244 whole entry, looked up): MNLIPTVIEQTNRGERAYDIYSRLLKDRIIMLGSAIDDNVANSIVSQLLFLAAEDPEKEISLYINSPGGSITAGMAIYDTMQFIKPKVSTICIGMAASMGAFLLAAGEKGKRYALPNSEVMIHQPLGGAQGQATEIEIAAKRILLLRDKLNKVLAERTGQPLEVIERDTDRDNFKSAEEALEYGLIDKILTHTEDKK
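ClpP 10 microg/mL final, pH 8 Tris/KCl buffer with BSA, glycerol, Tween-20; compound pinned in; FRET-FV substrate; RT 20 min; Ex320/Em430; ΔFRET vs ADEP 5.8 microM, DMSO, no enzyme.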
DT40 TDP1 CPT – growth inhibition of DT40 Tdp1-/-;hTDP1 cells with camptothecin (screen for TDP1 inhibitors); chicken DT40 Tdp1-/-;hTDP1 cells + 20 nM CPT, ATP luminescence, 48 h; 12% of 420,000 active; Potency, µM (series often up to 46.2 µM), hits mostly inhibitors; also: nearly all actives have a fitted effect of over 55% in size
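Chicken DT40 Tdp1-/- cells complemented with human TDP1, 400 cells/well, exposed to compounds plus 20 nM camptothecin for at least 48 h at 37 C; viability read as ATP content by CellTiter-Glo luminescence.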
Of the large screens only hits and unclear results are named; the others gave an inactive call. An excerpt weighted towards active compounds, which were near 17% of everything screened. Unless noted, calls follow the shape of the dose curve; as a rule, active = well fitted curve in the direction sought with a large enough effect; inconclusive = small, poorly fitted or top-dose-only effect, or another doubt; inactive = no such curve, though single readings can be large; an effect the other way counts as inactive or inconclusive.

COc1ccc(C(=O)C(C)[n+]2ccc(C)c3ccccc32)cc1[N+](=O)[O-] (configuration not stated)	TDP1 cell noCPT 7.3µM, DT40 TDP1 CPT 18µM (no result: TDP1 inh)
CCCCC(=O)N(C)c1c(CC)nc2c(OCC(=O)c3ccc(F)cc3)cccn12	TDP1 cell noCPT inconclusive, DT40 TDP1 CPT inconclusive (no result: TDP1 inh)
CN(C)CCNC(=O)Cc1ccc(NC(=O)N2CCCCc3ccccc32)cc1	none
Cc1nc(NCCO)c2nc(-c3ccccc3)n(CC3CCN(C)CC3)c2n1	none (no result: TDP1 cell noCPT, ClpP mod, DT40 TDP1 CPT)
C[C@@H]1CN([C@@H](C)CO)S(=O)(=O)c2ccc(Br)cc2O[C@@H]1CN(C)C(=O)c1ccccn1	none (no result: TDP1 inh)
Cc1ccccc1OCc1ccc(-c2nc(C#N)c(N3CCN(c4cccc(Cl)c4)CC3)o2)o1	none
COc1ccc(C(CNC(=O)c2cccc(S(=O)(=O)Nc3ccc(F)cc3)c2)N2CCCC2)cc1 (configuration not stated)	TDP1 cell noCPT inconclusive, DT40 TDP1 CPT inconclusive (no result: TDP1 inh)
CCOc1ccc(OCc2cccc(C(=O)Nc3ccc(CN4CCCCC4)cc3)c2)cc1	TDP1 cell noCPT 21µM, DT40 TDP1 CPT 8.2µM
O=C(c1ccccc1)N1CCC(c2nc3ccccc3o2)CC1	TDP1 cell noCPT inconclusive, DT40 TDP1 CPT inconclusive
Cc1snc(S(=O)(=O)/C(C#N)=N/Nc2cccc(C(F)(F)F)c2)c1C#N	TDP1 cell noCPT inconclusive, DT40 TDP1 CPT 16µM
C=CCOc1ccccc1CN1CCC(Oc2ccc(C(=O)N3CCCCC3)cc2)CC1	TDP1 cell noCPT 20.6µM, DT40 TDP1 CPT inconclusive
COc1ccc(NC(=O)c2ccc(Cl)nc2)cc1S(=O)(=O)N1CCOCC1	TDP1 cell noCPT 23µM, DT40 TDP1 CPT 16µM
COc1ccc(Cc2c(-c3ccc(F)cc3)nc3cc(C)c(Br)c(C)n23)c(C)c1	TDP1 cell noCPT 18µM, DT40 TDP1 CPT inconclusive (no result: TDP1 inh)
Nc1cc(N)[nH]c(=S)n1	none (no result: TDP1 inh)
O=C(c1ccnc(Cl)c1)N1CCCC(N2CCN(c3ccccc3F)CC2)C1 (configuration not stated)	TDP1 cell noCPT inconclusive (no result: ClpP mod)
CC(=O)c1cccc(NS(=O)(=O)c2cccc(S(=O)(=O)c3ccc(Br)cc3)c2)c1	TDP1 cell noCPT inconclusive, DT40 TDP1 CPT inconclusive
O=C1N=C(N2CCOCC2)S/C1=C\c1ccccc1OS(=O)(=O)c1ccccc1	TDP1 cell noCPT 8.2µM, DT40 TDP1 CPT 12µM (no result: TDP1 inh)
CCOC(=O)CSc1nc2ccccc2c(=O)n1-c1cccc(C)c1	TDP1 cell noCPT inconclusive (no result: TDP1 inh)
CN(C)c1ccc(C(=O)Nc2ccc(S(=O)(=O)Nc3nccs3)cc2)cc1	ClpP mod inconclusive
COc1ccc(OCC2CCNCC2)cc1	TDP1 inh inconclusive
CC(=O)OCC(=O)[C@@]1(O)CC[C@H]2[C@@H]3CCC4=CC(=O)CC[C@]4(C)C3=CC[C@@]21C	none (no result: TDP1 inh, ClpP mod)
CCCn1c(SC(C(=O)Nc2cc(C)ccc2OC)c2ccccc2)nc2ccccc2c1=O (configuration not stated)	TDP1 cell noCPT 15µM, DT40 TDP1 CPT 18µM
CCCCCN(C(=O)CCC(=O)OCCOc1cccc(C)c1)c1c(N)n(CCCC)c(=O)[nH]c1=O	TDP1 cell noCPT 20.6µM, DT40 TDP1 CPT inconclusive
C=C(C)C1Cc2c(C)nn(-c3cccc4ccccc34)c2C1 (configuration not stated)	TDP1 cell noCPT inconclusive, DT40 TDP1 CPT 21µM
COc1cc(OC)cc(C(=O)N2CCN(c3ccc(N4CCOCC4)nn3)CC2)c1	none (no result: ClpP mod)
O=[N+]([O-])c1cc(-c2nc(-c3ccco3)no2)ccc1NCc1ccccc1	TDP1 cell noCPT inconclusive
CC1(C)Cc2c(C#N)c(SCC(=O)c3ccccc3)nc(N3CCOCC3)c2CS1	TDP1 cell noCPT 16.4µM, DT40 TDP1 CPT inconclusive
Cc1ccc(-c2nnc(Nc3ccc(C(N)=O)cc3)c3ccccc23)cc1S(=O)(=O)N1CCCCC1	TDP1 cell noCPT inconclusive, DT40 TDP1 CPT inconclusive
Cc1cccc(N(CC(=O)NCCSCc2cccc(Cl)c2)S(=O)(=O)c2ccccc2)c1C	TDP1 cell noCPT 21µM, DT40 TDP1 CPT inconclusive (no result: TDP1 inh)
CN(C)CCCNc1cc(N2CCN(C3CCCCC3)CC2)c2noc3c2c1C(=O)c1ccccc1-3	TDP1 cell noCPT 20.6µM, DT40 TDP1 CPT 23.1µM
Cn1c(=O)c2c(nc(NCCO)n2CCc2ccccc2)n(C)c1=O	TDP1 cell noCPT 12µM, DT40 TDP1 CPT 16µM
CC(=O)C(C)n1c(CN(C)Cc2ccccc2)nc2c1c(=O)n(C)c(=O)n2C (configuration not stated)	TDP1 cell noCPT 8.2µM, DT40 TDP1 CPT 8.2µM (no result: TDP1 inh, ClpP mod)
Cc1ccc(-n2ncc(C(=O)NCc3ccccc3)c2C2CCN(C(=O)OC(C)(C)C)CC2)cc1	TDP1 cell noCPT inconclusive, TDP1 inh inconclusive, DT40 TDP1 CPT 20.6µM
O=C(O)c1ccccc1-c1cc2ccccc2[nH]1	none (no result: TDP1 inh)
COc1cc(OC)c2c(C)cc(=O)oc2c1C(CCN1CCOCC1)c1ccc2c(c1)OCO2 (configuration not stated)	TDP1 cell noCPT 20.6µM, DT40 TDP1 CPT 18.4µM
O=C(CSc1nnc(-c2c[nH]c3ccccc23)o1)N(Cc1ccccc1)c1ccc(F)cc1	TDP1 cell noCPT inconclusive, DT40 TDP1 CPT inconclusive
CC(=O)N1CCN(c2nc(-c3ccco3)c3c(c2C#N)CC(C)(C)SC3)CC1	TDP1 cell noCPT 23.1µM, ClpP mod inconclusive, DT40 TDP1 CPT inconclusive
COC(=O)C1=C(C(=O)OC)[C@@H]2N(Cc3ccccc3)c3ccccc3[C@@]23C[C@@H](C(=O)OC)N(C(=O)c2ccc(Br)cc2)C3=N1	TDP1 cell noCPT 18µM, DT40 TDP1 CPT inconclusive
C[C@]12c3[nH]c4ccc(Cl)cc4c3CCN1C(=O)[C@@H](CC(=O)NCc1ccco1)C[C@@H]2C(=O)N1CCCCC1	TDP1 cell noCPT 5.8µM, DT40 TDP1 CPT 6.5µM
COC(=O)c1ccccc1NC(=O)c1ccc2c(c1)C(=O)N(Cc1ccco1)C2=O	ClpP mod 28µM (no result: TDP1 inh)
CCC(C)(O)c1[nH]c2ccc(C(=O)OC)cc2c1C (configuration not stated)	none (no result: TDP1 inh)
Cc1nnc(SCC(=O)N(CC(C)C)C2CCS(=O)(=O)C2)s1 (configuration not stated)	ClpP mod inconclusive
COc1ccccc1OCCCCN1CCC(C)CC1	none (no result: TDP1 inh)
CN(CC(=O)N1CCc2ccccc21)S(=O)(=O)c1ccc(Cl)cc1	none
CC(C)(C)c1cc2nc(NCCc3ccc(S(N)(=O)=O)cc3)ccn2n1	ClpP mod inconclusive (no result: TDP1 inh)
C[C@H]1COC(=O)[C@@H](CC(=O)OC(C)(C)C)C/C=C\C[C@@H](CC(=O)N(CCO)Cc2ccccc2)C(=O)N1	TDP1 cell noCPT inconclusive, DT40 TDP1 CPT inconclusive
CNC(=O)c1c(NC(=O)Cc2coc3ccc(OC)cc23)sc2c1CCCC2	TDP1 cell noCPT 21µM, DT40 TDP1 CPT 16µM
C#C[C@]1(O)CC[C@@H]2[C@H]3CCC4=CCCC[C@@H]4[C@@H]3CC[C@@]21C	none (no result: TDP1 cell noCPT, ClpP mod, DT40 TDP1 CPT)
NNc1ncnc2scc(-c3ccc(Cl)cc3)c12	TDP1 cell noCPT inconclusive, DT40 TDP1 CPT inconclusive
COc1ccc(N2C(c3cc(OC)cc(OC)c3)=Cc3ccccc3C2CC(C)=O)cc1 (configuration not stated)	TDP1 cell noCPT 16µM, ClpP mod inconclusive, DT40 TDP1 CPT inconclusive (no result: TDP1 inh)
CC(O)CNc1nc2c(c(=O)n(C)c(=O)n2C)n1CCc1ccccc1 (configuration not stated)	TDP1 cell noCPT 16µM, DT40 TDP1 CPT inconclusive
COc1ccc(-c2nc3scc(CCNS(=O)(=O)c4ccc(F)cc4F)n3n2)cc1OC	TDP1 cell noCPT 18µM, DT40 TDP1 CPT inconclusive

Bioassay records deposited in PubChem by National Center for Advancing Translational Sciences (NCATS).
